Bioassay records deposited in PubChem BioAssay by several laboratories.
Rows were chosen to be rich in hits. Some 1% of all compounds tested hit in one or more screens of this group.
Sa RN4220 lethal = kills Staphylococcus aureus RN4220 | AID 1259311 | S. aureus RN4220 growth, OD600, 16 h | inhibition, % (concentration not given with the values) | 330,000 tested, 0.33% active; in the data active means inhibition above about 85%;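 further: plate controls were untreated cells for no effect and reference antibiotic for full effect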
Sa ugtP lethal = compounds lethal to S. aureus RN4220 ugtP deletion mutant; growth inhibition, % (no concentration beside the values); 330,000 tested, 0.54% active; OD600 growth, 16 h; in the data active means growth inhibition above about 68%;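 further: plate controls were untreated wells for no effect and antibiotic for full effect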
SSB-PriA inh = inhibitors of Klebsiella pneumoniae PriA binding to SSB C-terminal tail. AlphaScreen SSBct-PriA binding, biotinylated peptide. inhibition, % at 33 µM. 430,000 tested, 0.6% active. AID 1272365; in the data active means inhibition mostly above about 37%, no sharp cut-off; inactive means mostly below about 20%;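 further: plate controls were negative control peptide for no effect and reference peptide for full effect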
Active calls of the source: *; . = no result shown; ! = not active in a repeat.

SMILES	Sa RN4220 lethal	Sa ugtP lethal	SSB-PriA inh
C=CCn1c(Sc2ncc([N+](=O)[O-])s2)n[nH]c1=O	26.6	89.4*	3.6
Cc1cc(Br)cc2cccnc12	.	.	34.0
O=C(NCCc1c[nH]c2ccccc12)C(=O)NCC1OCCN1C(=O)c1ccc(Cl)cc1 (stereo not drawn)	.	.	-13.0
COc1ccc(C(=O)NCc2ccc3c(c2)cc(C)n3C)cc1	4.4	0.1	-5.3
CN(C)CCCN(C(=O)c1ccc(S(=O)(=O)N2CCc3ccccc32)cc1)c1nc2ccc(F)cc2s1	-2.5	-15.0	46.0*!
O=C(C1CCN(c2ccc(-c3ccco3)nn2)CC1)N1CCN(Cc2ccccc2)CC1	.	.	-5.0
Cc1ccc(CN(CC(O)COc2cccc3[nH]cc(C)c23)C(C)(C)C)cc1 (stereo not drawn)	8.2	9.6	1.4
CCn1cc(C(=O)O)c(=O)c2cnc(N3CCN(C(=S)NC(=O)c4ccccc4Cl)CC3)nc21	98.5*	94.3*	-30.4
CCCN1CCCc2cc(CCNS(=O)(=O)c3ccc(Br)cc3)ccc21	.	.	52.0*
COC(=O)Cn1c(=NC(=O)CSCC(=O)NC2CCCCC2)sc2cc(OC)ccc21	2.4	8.4	-7.7
N#Cc1cccnc1Br	.	.	-6.0
O=C(/C=C/c1ccc2c(c1)OCO2)NCCSc1ncc(-c2ccc(Cl)cc2)[nH]1	.	.	38.0*
CC1CCC(C(C)C)C(OC(=O)CSc2nc(N)cc(=O)[nH]2)C1 (stereo not drawn)	10.2	-4.6	12.1
CC(=O)OC(C)(C)C(=O)NCC(C)(O)c1cc2ccccc2o1 (stereo not drawn)	.	.	2.0
CC1CCC(C(C)C)C(OC(=O)Cn2c(-c3ccc(F)cc3)[n+](C)c3ccccc32)C1 (stereo not drawn)	96.9*	100.2*	-2.8
NCC(O)COc1ccc2c(c1)OCO2 (stereo not drawn)	1.1	1.5	46.0*!
CCN(CC)c1ccc(C=NNC(=O)CN2CCCc3ccccc32)cc1	2.1	4.1	49.7*
Cc1cc2ncc(NC(=O)C3c4ccccc4Oc4ccccc43)cn2n1	.	.	-15.0
CN(Cc1ccccc1)C(=O)NC1CCCCC1	4.4	-0.9	-9.6
CN(C)S(=O)(=O)c1ccc(C(=O)NCc2nnc(SC/C=C/c3ccccc3)o2)cc1	.	.	-3.0
CCOC(=O)C1CCN(CC#N)CC1	.	.	6.0
O=S(=O)(c1ccc2c(c1)CCCC2)N1CCN(c2ccc(-c3ccc4c(c3)OCO4)nn2)CC1	.	.	-13.0
O=C(Nc1cccnc1)Nc1cc(Cl)cc(Cl)c1	100.4*	98.8*	-15.9
COc1ccc(OC)c(C(=O)C(=O)c2cc(OC)ccc2OC)c1	3.1	0.2	-4.4
O=C(c1cccc(C(F)(F)F)c1)N1CCC(Oc2cnccn2)C1 (stereo not drawn)	.	.	-13.0
SMILES	Sa RN4220 lethal	Sa ugtP lethal	SSB-PriA inh
O=C(CN1CCN(Cc2nc3ccccc3[nH]2)CC1)Nc1ccc(OC(F)(F)F)cc1	.	.	-12.0
COc1ccc(-n2nnnc2S(=O)(=O)CC(=O)N2CCCCC2)cc1	9.6	11.0	-9.4
CCCNC(=O)C(=O)NCCc1ccc2c(c1)CCCN2CC	.	.	40.9
COc1ccc(-c2sc3ccccc3c2-c2ccc(O)cc2)cc1	.	.	1.9
O=C(c1ccccc1)c1ccc2ccccc2c1	6.5	18.2	-31.4
COc1cc2nc(C3CCC3)nc(N3CCN(c4ccccc4OC)CC3)c2cc1OC	3.6	4.6	39.1*
O=C(NCCn1ccc(-c2ccccn2)n1)[C@H]1CC(=O)N(c2ccccc2)C1	.	.	-4.0
CCc1nc(SCC(=O)Nc2nsc(-c3ccc(C(C)(C)C)cc3)n2)c2c3c(sc2n1)CCC3	.	.	-3.0
CCOc1cc(/C=C2\SC(=S)N(NS(=O)(=O)c3ccc(C)cc3)C2=O)ccc1O	85.3*	73.1	-0.1
O=C(Nc1nc(-c2ccccc2)cs1)c1ccccc1NS(=O)(=O)c1ccc(F)cc1	93.2*	95.3*	-13.3
Cc1ccc2nc(-c3ccc(NC(=S)NC4CC(C)(C)NC(C)(C)C4)cc3)sc2c1	99.7*	95.1*	18.7
CCCC(O)=C1C(=O)CC(c2ccccc2)CC1=NC (stereo not drawn)	.	.	-6.2
Cc1ccc(C(=O)O)cc1N1C(=O)c2cccc3c([N+](=O)[O-])ccc(c23)C1=O	.	.	-10.7
CN1CCN(C(=S)c2cn(CCOc3ccccc3)c3ccccc23)CC1	3.0	-7.7	6.6
COCCCNC(=S)NNC(=O)c1ccccn1	-1.9	4.9	81.6*
COc1ccc(-n2nnnc2S(=O)(=O)Cc2ccc(C(=O)O)cc2)cc1	38.2	95.3*	-6.7
COc1ccc(CC2CN3C(=NCC3Cc3ccc(O)cc3)N2CCNC(=O)c2ccc(C)c(Br)c2)cc1 (stereo not drawn)	-6.3	7.2	.
CC(=O)c1c(C)[nH]c(C(=O)NC2CCSc3ccccc32)c1C (stereo not drawn)	2.9	3.1	44.9*
CCOc1ccc2nc(NCc3cccnc3)sc2c1	.	.	12.0
COc1ccccc1N1CCN(C(=O)c2csc3nc(-c4ccc(F)cc4)cn23)CC1	.	.	20.0*
O=C(CCCSc1ccc(NC(=O)c2ccc(F)cc2)nn1)NCc1ccco1	.	.	-24.0
C=C(C)COc1ccc(-c2[nH]ncc2-c2ccc(OC)cc2)c(O)c1	-12.4	0.0	6.1
O=C(NCc1cc(-c2ccccc2)on1)c1ccco1	.	.	-13.0
Clc1ccccc1-c1nn2c(-c3ccccn3)nnc2s1	5.7	4.2	-14.9
CCOC(=O)Cn1cc(/C=C/[N+](=O)[O-])c2ccccc21	11.0	5.6	-1.1
SMILES	Sa RN4220 lethal	Sa ugtP lethal	SSB-PriA inh
CCCCCc1ccc(OCCCC[n+]2ccccc2)c(CCCCC)c1	100.8*	93.3	-0.9
N[C@@H](C(=O)N[C@@H]1C(=O)N2C(C(=O)O)=C(Cl)CS[C@H]12)c1ccccc1	.	.	-7.0
Fc1cc(F)c2ncccc2c1	.	.	21.0
O=C(NN=C1CCC(=NNC(=O)c2ccccn2)CC1)c1ccccn1	4.7	10.5	85.4*
CCCOc1ccc(/C=C2\SC(=N)NC2=O)cc1OC	.	.	-6.0
C=CCn1c(=NC(=O)CCc2ccccc2)sc2cc(S(N)(=O)=O)ccc21	.	.	2.0
COc1ccc(CCNS(=O)(=O)c2ccc3c(c2)CCCC3)cc1OC	12.9	5.9	-13.1
CCCN1CCCc2cc(CCNS(=O)(=O)c3ccc(OCC)c(F)c3)ccc21	.	.	39.0*
COc1ccc(N=Nc2cc(C)c(O)c(CN3CCCCC3)c2)cc1	0.7	14.7	53.5*
Cc1[nH]c2c(CN3C(=O)c4ccccc4C3=O)cc(F)cc2c1C	.	.	-10.0
O=C(Nc1nc(-c2ccccn2)cs1)C1=COCCO1	.	.	105.5*
CSc1cccc2sc(NC(=O)c3ccc(Br)s3)nc12	.	.	-9.0
CN1CCN(C(=O)CSc2cccc3cccnc23)CC1	.	.	69.2
O=C(Nc1ccc2c(c1)OCCO2)c1csc2nc(-c3ccc(F)cc3)cn12	.	.	-16.0
Cc1ccc(C(=O)Nc2nnc(Cc3ccccc3)o2)cc1C	.	.	-5.0
N=c1c2c(-c3ccccc3)c(-c3ccccc3)n(Cc3ccco3)c2ncn1CCO	-0.4	84.7*	-9.3
Cc1csc(NC(=O)c2cccn2C)n1	6.7	13.7	8.5
Cc1cccc(NC(=O)Nc2ccc(CN3CCN(c4ccccn4)CC3)cc2)c1	.	.	41.0*
COc1cc(OC)c(OC)cc1CCC(C)NCCC(c1ccccc1)c1ccccc1 (stereo not drawn)	.	.	41.6*
Cc1ccc(OCC(=O)c2c(O)c3ccccc3oc2=O)cc1C	57.8	57.9	2.5
CCCN1C(=O)/C(=C/c2cc(C)n(C)c2C)SC1=Nc1ccc(OC)cc1	.	.	16.1
O=C(Nc1nc(-c2ccccn2)cs1)c1ccc(S(=O)(=O)N2CCOCC2)cc1	.	.	114.5*
COc1ccc(OC)c2sc(N(CCCN3CCOCC3)C(=O)c3ccn(C)n3)nc12	.	.	-7.0
CC(N=Cc1cc([N+](=O)[O-])ccc1O)c1ccccc1 (stereo not drawn)	85.5*	67.0	-13.4
